# Screens from PubChem.
# A selection: hits, their analogues and other compounds. The true share with any hit is near 27%.
# CYP2C9 act = activators of human CYP2C9; hit rate 1.4% among 96,000; AID 1024; activation factor at 5 µM; P11712; recombinant CYP2C9, luciferin-H conversion, luminescence; hits give high values; factor 1 = untreated enzyme, 0 = blocked;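 active = activation factor of 2 or more for CYP2C9 at a 5 µM dose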
# CYP2C9 inhib = inhibitors of human CYP2C9; inhibition, % at 5 µM; P11712; CYP2C9 Supersomes, luciferin-H conversion, luminescence; hit rate 20% among 96,000;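 active = blocking of liver enzyme CYP2C9 beyond about 50% at 5 µM, limit read from the data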
# CYP2C19 act = increases human CYP2C19 enzyme activity. P33261. recombinant CYP2C19, luciferin-H EGE luminescence; hits give high values; 0 = fully inhibited enzyme, 1 = untreated enzyme. activation factor at 5 µM. 96,000 tested, under 10 active. AID 1025;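 active = activation factor of at least 2 at 5 µM in the primary screen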
# CYP2C19 inh = human CYP2C19 inhibition. P33261. CYP2C19 Supersomes, luciferin-H EGE luminescence, 30 min. inhibition, % at 5 µM. hit rate 21% among 96,000. AID 778;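 active = CYP2C19 inhibition above a set limit at 5 µM in the primary screen, cut at about 50% in these data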
# Pyk2 oligo antag = blocks oligomerization of human Pyk2 in cells | hit rate 0.83% among 99,000 | AID 1347419 | Q293 cells, Pyk2 FERM NanoBiT luminescence; hits give low values | z-score (the deposit names both 25 µM and 10 µM) | Q14289;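 active = Z-score of -3 or lower, scaled per plate to the spread of control and sample wells; inactive = z-score above -3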;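 also: negative z-score means lost luminescence so less FERM oligomerization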
# Cav3 T inh = inhibitors of human Cav3.2 T-type calcium channel; O95180; Cav3.2-expressing cells, Fluo-4 calcium fluorescence FDSS; hits give low values; B-score at 10 µM; hit rate 4% among 100,000;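 active = single-dose well whose peak fluorescence ratio is a statistical outlier from its plate by either plate-standardised score or position-corrected B-score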
# Target sequence (O95180 whole entry, looked up): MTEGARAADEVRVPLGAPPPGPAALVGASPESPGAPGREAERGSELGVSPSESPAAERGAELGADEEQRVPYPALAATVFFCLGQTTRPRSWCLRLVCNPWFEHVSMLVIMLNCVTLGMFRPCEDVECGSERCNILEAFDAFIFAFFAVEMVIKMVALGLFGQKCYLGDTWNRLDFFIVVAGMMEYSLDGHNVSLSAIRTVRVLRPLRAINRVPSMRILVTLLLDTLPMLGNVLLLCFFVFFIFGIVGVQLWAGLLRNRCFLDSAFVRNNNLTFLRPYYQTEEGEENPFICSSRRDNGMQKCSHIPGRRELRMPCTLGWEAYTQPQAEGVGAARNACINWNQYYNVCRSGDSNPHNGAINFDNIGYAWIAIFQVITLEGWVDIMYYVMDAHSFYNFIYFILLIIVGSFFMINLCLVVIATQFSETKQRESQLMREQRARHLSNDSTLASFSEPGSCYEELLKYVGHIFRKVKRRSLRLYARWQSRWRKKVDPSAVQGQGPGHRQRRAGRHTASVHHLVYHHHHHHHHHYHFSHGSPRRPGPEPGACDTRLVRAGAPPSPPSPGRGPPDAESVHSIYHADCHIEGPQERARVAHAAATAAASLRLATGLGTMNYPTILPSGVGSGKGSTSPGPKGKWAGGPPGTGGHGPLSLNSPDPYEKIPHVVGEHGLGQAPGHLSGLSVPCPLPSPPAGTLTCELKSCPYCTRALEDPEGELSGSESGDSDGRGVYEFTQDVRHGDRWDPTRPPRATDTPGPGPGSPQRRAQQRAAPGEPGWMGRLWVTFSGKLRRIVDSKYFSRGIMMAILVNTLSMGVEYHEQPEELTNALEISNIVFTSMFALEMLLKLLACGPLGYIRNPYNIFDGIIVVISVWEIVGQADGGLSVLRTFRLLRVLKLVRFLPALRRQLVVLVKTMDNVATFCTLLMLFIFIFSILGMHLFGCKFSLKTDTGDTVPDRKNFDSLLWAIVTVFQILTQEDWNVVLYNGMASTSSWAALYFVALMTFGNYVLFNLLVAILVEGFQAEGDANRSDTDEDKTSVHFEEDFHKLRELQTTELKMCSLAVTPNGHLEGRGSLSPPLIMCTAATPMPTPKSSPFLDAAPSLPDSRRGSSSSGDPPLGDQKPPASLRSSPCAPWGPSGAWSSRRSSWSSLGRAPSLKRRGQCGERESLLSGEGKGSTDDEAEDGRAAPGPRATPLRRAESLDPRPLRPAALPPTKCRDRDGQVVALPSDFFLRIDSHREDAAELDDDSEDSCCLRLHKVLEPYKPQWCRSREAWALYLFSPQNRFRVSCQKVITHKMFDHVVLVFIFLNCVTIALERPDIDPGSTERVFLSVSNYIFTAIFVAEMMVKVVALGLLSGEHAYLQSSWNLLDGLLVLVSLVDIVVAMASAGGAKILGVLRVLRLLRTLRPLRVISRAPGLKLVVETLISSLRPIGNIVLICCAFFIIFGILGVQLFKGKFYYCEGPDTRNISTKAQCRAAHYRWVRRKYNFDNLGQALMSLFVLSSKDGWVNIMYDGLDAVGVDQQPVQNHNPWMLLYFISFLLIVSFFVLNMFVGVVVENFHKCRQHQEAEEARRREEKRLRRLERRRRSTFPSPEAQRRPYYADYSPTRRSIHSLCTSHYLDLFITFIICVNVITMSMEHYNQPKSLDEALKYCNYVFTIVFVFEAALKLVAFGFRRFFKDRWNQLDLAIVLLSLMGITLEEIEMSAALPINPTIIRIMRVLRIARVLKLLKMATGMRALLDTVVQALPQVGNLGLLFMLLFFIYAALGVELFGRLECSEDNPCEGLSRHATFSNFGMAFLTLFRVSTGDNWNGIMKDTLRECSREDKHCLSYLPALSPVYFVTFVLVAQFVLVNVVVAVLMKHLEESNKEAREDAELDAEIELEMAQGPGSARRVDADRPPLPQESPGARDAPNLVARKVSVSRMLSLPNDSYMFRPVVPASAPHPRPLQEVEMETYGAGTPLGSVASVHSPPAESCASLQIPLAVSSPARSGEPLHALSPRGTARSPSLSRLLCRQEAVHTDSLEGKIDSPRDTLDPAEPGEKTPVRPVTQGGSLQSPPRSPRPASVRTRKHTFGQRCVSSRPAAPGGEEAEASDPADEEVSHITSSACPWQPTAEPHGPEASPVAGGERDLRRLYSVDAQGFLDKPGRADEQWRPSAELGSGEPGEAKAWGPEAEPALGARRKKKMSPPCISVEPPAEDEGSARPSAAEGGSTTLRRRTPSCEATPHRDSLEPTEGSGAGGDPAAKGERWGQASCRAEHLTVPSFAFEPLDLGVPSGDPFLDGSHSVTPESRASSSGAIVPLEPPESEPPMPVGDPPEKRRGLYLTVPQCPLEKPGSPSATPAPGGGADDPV
# Hits are given with their value; n = inactive; x = no result given.
SMILES,CYP2C9 act,CYP2C9 inhib,CYP2C19 act,CYP2C19 inh,Pyk2 oligo antag,Cav3 T inh
COc1ccc(-c2noc(CCC(=O)N3CCN(Cc4ccccc4)CC3)n2)cc1,n,95,n,94,n,x
COC(=O)CSc1nnnn1-c1ccccc1,n,n,n,56,n,n
COc1ccc(OC)c(Nc2nc(-c3sc(NC(=O)CC(C)C)nc3C)cs2)c1,n,78.4,n,n,x,n
O=C(CCc1ccc(Oc2cc([N+](=O)[O-])cc([N+](=O)[O-])c2)cc1)N1CCCCC1,n,82,n,54,n,n
O=C1COc2ccc(C(=O)CSc3nnc(Cc4cccs4)n3-c3ccc(Cl)cc3)cc2N1,n,n,n,n,n,-3.89
CN(C(=O)COC(=O)c1ccc2c(c1)OCO2)C1CCS(=O)(=O)C1 (centres undefined),n,n,n,n,n,n
CCOC(=O)c1cnc(SC)nc1N,n,n,n,n,n,n
Cc1ccc(NS(=O)(=O)c2ccc3c(c2)c(=O)n(C)c(=O)n3C)cc1F,n,92,n,94,n,n
CCCC1=C(C(=O)OCC)C(c2cc(Cl)cc(OC)c2OCC(=O)OCC)NC(=O)N1 (centres undefined),n,88,n,n,-3.1,-5.2
Cc1c(C(=O)NCCc2ccc3c(c2)OCCO3)oc2ccccc12,n,82,n,86,n,-7
CCC(C)C(=O)Nc1nc(C)c(-c2csc(Nc3cc(Cl)ccc3OC)n2)s1 (centres undefined),n,n,n,n,x,n
COc1ccc(C2=C(O)C(C)N(c3ccccc3)C2=N)cc1OC (centres undefined),n,n,n,n,n,n
COc1cccc(CNCCSc2nnnn2C)c1,n,n,n,71.2,n,n
COC(=O)[C@H]1C[C@@H]1[C@H](NC(=O)c1cccnc1)c1ccccc1,x,x,x,x,x,n
CC1(C)CC(=O)C=C(NCCc2ccc(S(N)(=O)=O)cc2)C1,n,n,n,n,n,n
O=C(Cn1nc(C(F)F)cc1C1CC1)NCCC1=CCCCC1,n,n,n,68,n,n
COc1ccc(OCc2nc3ccccc3[nH]2)cc1,n,n,n,n,n,n
CCc1ccc(-c2nc(CN3CCC(C(=O)N4CCN(c5ccccc5)CC4)CC3)c(C)o2)cc1,n,n,n,n,n,n
CCOc1ccccc1C1NC(=O)NC(C)=C1C(=O)OC1CCCC1C (centres undefined),n,n,n,n,n,-5.27
COc1cc(-c2ccc3oc(-c4ccsc4)cc3c2)cc(OC)c1OC,x,x,x,x,x,n
N#Cc1cccc(-n2nnnc2-c2ccc3c(c2)OCO3)c1,n,n,n,97,n,n
C#Cc1ccc([C@H]2C=C(C(=O)N3CCN(Cc4ccc5c(c4)OCO5)CC3)O[C@@H](OCC)[C@@H]2CCCO)cc1,x,x,x,x,x,n
CCOc1ccc(C2C=C(c3ccc(C)cc3)Nc3ncnn32)cc1 (centres undefined),n,n,n,n,x,n
COC(=O)C1=C(N)OC2=C(C(=O)CCC2)C1c1cccs1 (centres undefined),n,n,n,n,n,n
CC(=O)Nc1c(C(=O)N2CCOCC2)cnn1-c1ccc(C)c(C)c1,n,n,n,n,n,n
SMILES,CYP2C9 act,CYP2C9 inhib,CYP2C19 act,CYP2C19 inh,Pyk2 oligo antag,Cav3 T inh
COc1ccc(OCC(=O)OC2CCN(C)CC2)cc1,n,n,n,n,n,n
CCCCCCCCCn1c2c(c(=N)c3c1CCC3)CCC2,x,x,x,x,n,-6.2
C=CCOc1c(CNc2nccs2)cccc1OCC,n,72.5,n,98.3,n,n
N#Cc1ccc(N2CCN(C(=O)c3cccc(F)c3)CC2)c(F)c1,n,n,n,92,x,n
CC(=O)c1c(C)[nH]c(C(=O)OCn2nnc3ccccc3c2=O)c1C,n,n,n,n,n,n
O=C(CCN1c2ccccc2Sc2ccccc21)OCC(=O)N1CCN(C(=O)c2ccco2)CC1,n,n,n,n,n,n
COc1ccccc1OCc1nc2ccccc2[nH]1,n,n,n,73.7,n,n
COc1ccccc1Nc1nc(-c2sc(NC(=O)c3ccc([N+](=O)[O-])cc3)nc2C)cs1,n,78.3,n,n,x,x
NC(=O)c1ccccc1NS(=O)(=O)c1cccs1,n,n,n,n,n,n
O=C(COC(=O)CCc1nc2ccccc2s1)Nc1ccc(S(=O)(=O)N2CCOCC2)cc1,n,75.0,n,n,n,n
CCOc1ccc(OCC)c(NC(=O)C2CCCN(c3ncccn3)C2)c1 (centres undefined),n,n,n,60.3,n,n
CCC(=O)N1CCN(c2ccc(NC(=O)c3cc4ccccc4o3)cc2Cl)CC1,n,50,n,n,-3.1,x
CCOC(=O)CN(C(=O)CSc1nnc2c(n1)[nH]c1ccc(F)cc12)c1ccccc1,n,74.9,n,100.2,n,-4.34
FC(F)(F)c1cc(Oc2ccccc2)nc(-c2ccccn2)n1,n,n,n,n,n,n
CCOC(=O)CNC(=O)C1c2ccccc2C(=O)N(c2ccc(OC)cc2)C1c1ccc(OC)cc1 (centres undefined),n,n,n,n,n,n
Cc1ccccc1C(=O)N1CCN(c2ccc([N+](=O)[O-])c(N3CCOCC3)c2)CC1,n,59,n,55,n,n
Cc1nn(Cc2ccccc2)c(C)c1NC(=O)c1cc(-c2ccco2)on1,x,x,x,x,n,-6.2
O=S(=O)(c1ccccc1)N1CCN(Cc2ccccc2C(F)(F)F)CC1,n,83,n,94,n,n
COc1ccc(OC)c(S(=O)(=O)NCc2csc(-c3ccccc3)n2)c1,n,n,n,62,n,n
O=C(CCC1CCCC1)N1CCN(C(=O)COc2ccccc2)CC1,n,n,n,n,n,x
COc1cccc(NC(=O)c2ocnc2C)c1,n,n,n,n,n,n
CCOc1nc(Nc2ccc(OC)c(Cl)c2)nc(OCC)n1,n,n,n,n,n,n
Cc1cc(NC(=O)c2ccco2)ncc1NC(=O)Cc1ccccc1,n,n,n,n,n,n
CSc1cccc(NC(=O)CSc2ccc(C)cc2)c1,n,n,n,n,n,n
Clc1cccc(CNc2nnnn2-c2ccccc2)c1,n,n,n,n,n,x
SMILES,CYP2C9 act,CYP2C9 inhib,CYP2C19 act,CYP2C19 inh,Pyk2 oligo antag,Cav3 T inh
Cc1ccc(NC(=O)c2nc[nH]c2C(=O)NCC(=O)OC(C)(C)C)cc1,x,x,x,x,x,n
CCCCOC(=O)C1=C(C)Nc2ncnn2C1c1cccc(OC)c1 (centres undefined),n,51,n,68,n,n
COC(=O)c1[nH]c2ccc(C)cc2c1NC(=O)CN1CCN(C(=O)c2ccccc2)CC1,n,n,n,n,n,n
Cc1cc(Cl)ccc1OCC(=O)N1CCCCC1,n,n,n,88,n,n
O=C(NC(=S)N(Cc1ccccc1)Cc1ccccc1)c1ccccc1F,n,53.0,n,n,n,-6.16
CS(=O)(=O)C1=C(O)C(=O)N(c2ccccc2)C1c1ccccc1 (centres undefined),n,n,n,50.7,n,n
CCN(C(=O)c1coc(=O)c(Br)c1)c1ccc2c(c1)OCO2,n,62,n,59,n,n
Cc1cc(C)n(S(=O)(=O)c2ccc(C)c(C)c2C)n1,3.7,n,n,n,n,n
CCCn1c(SCC(=O)Nc2cc(Cl)ccc2OC)n[nH]c1=O,n,n,n,90,n,n
